Experimental data as given in PubChem BioAssay AID1159524 (National Center for Advancing Translational Sciences (NCATS), 2015).
The whole screen tested about 410,000 compounds, of which about 5,100 (1.2%) were called active. Not shown: some 8% with an inconclusive outcome. Calls follow the shape of the full dose curve; tested in HEK293T cells. Shown is part of a subset that was picked to be rich in actives. Entries that show only a call come without a potency.
Potency is read from the fitted curve at half-maximal effect.

Assay: High Throughput Screening for Foot and Mouth Disease Virus Antivirals; also: read-out not given here; nearly all actives have a fitted effect of over 45% in size
Settings: FMDV antiviral cell-based qHTS; series mostly up to 57.9 µM
For N[C@H](Cc1o[nH]c(=O)c1Cl)C(=O)O, the Potency was “inactive”.
With Cc1cc(C(=O)COc2ccccc2[N+](=O)[O-])c(C)n1-c1cccc(S(=O)(=O)N2CCOCC2)c1 the Potency was 12.6 µM (active).
For Cn1c(=O)c(-c2ccccc2)nc2cnc(N3CCNCC3)nc21, the Potency was “inactive”.
In the case of CCOC(=O)c1ccc(NC(=O)CC2C(=O)N(c3cccc(OC)c3)C(=O)N2C2CCCCC2)cc1 (stereo not given), the Potency was “inactive”.
With O=C1CCCCC1C(=O)c1ccccc1 (stereo not given) the Potency was “inactive”.
With Cc1nnc(SCCCCSc2nnc(C)c(=O)[nH]2)[nH]c1=O the Potency was “inactive”.
For COC(C)C(C(=O)OCC1=CCN2CC[C@H](O)[C@@H]12)C(C)C (stereo not given in full), the Potency was “inactive”.
For Cc1cc(C(=O)CCl)c(C)n1CC1COc2ccccc2O1 (stereo not given), the Potency was 12.6 µM (active).
In the case of COc1ccc(NC(=O)C(=O)NCc2ccco2)cc1, the Potency was “inactive”.
With CCOC(=O)CNc1nc2ccccc2n2c(C)nnc12 the Potency was “inactive”.
In the case of O=C(NCc1ccccc1)C(=O)NCC(c1ccco1)S(=O)(=O)c1ccc(Cl)cc1 (stereo not given), the Potency was 31.6 µM (active).
With Cc1ccc(S(=O)(=O)c2cn(Cc3ccccc3)c3cc(N4CCCC4)c(F)cc3c2=O)c(C)c1 the Potency was “inactive”.
With CCc1ccc(NC(=O)c2cnc3c(-c4ccccc4)c(C)nn3c2C)cc1 the Potency was “inactive”.
In the case of C=CCOc1ccc(/C=C2\SC(=S)N(CCC(=O)O)C2=O)cc1, the Potency was 1 µM (active).
For CCOC(=O)C1CCCN(C(=O)c2ccc3c(c2)sc2nc(-c4ccc(CC)cc4)cn23)C1 (stereo not given), the Potency was 14.1 µM (active).
In the case of Cn1cnc([N+](=O)[O-])c1Sc1n[nH]c(N)n1, the Potency was “inactive”.
With c1ccc2c(c1)[I+]c1ccccc1-2 the Potency was “inactive”.
For CC(=O)OC1C2(CC3N4C(=O)C5(CO)SSC4(CC31O)C(=O)N5C)OC(C)C(C)(C)C2=O (stereo not given), the Potency was 2 µM (active).
For Cc1c(-c2cccc(NC(=O)C(C)(C)C)c2)nc2ncccn12, the Potency was “inactive”.
For CCn1c(C(=O)Nc2cc(Cl)ccc2C)cc2sc(Cl)cc21, the Potency was “inactive”.
In the case of COc1cccc(CNC(=O)Cc2csc3nc(-c4ccccc4)cn23)c1, the Potency was “inactive”.
With Clc1ccc([C@@H]2C[C@H]3CC[C@@H]2N3)cn1 the Potency was “inactive”.
For COC1C[C@@H](O[C@@H]2C(C)C(=O)OC(C)C(C)C(O)C(C)C(=O)[C@@]3(CO3)CC(C)C(OC3OC(C)CC(N(C)C)C3O)C2C)OC(C)[C@@H]1O (stereo not given in full), the Potency was “inactive”.
With O=C1C(c2ccccn2)=[N+]([O-])c2ccccc21 the Potency was “inactive”.
In the case of CCCc1ccc(-c2c(C)sc(NC(=O)c3ccnn3C)c2C#N)cc1, the Potency was 15.8 µM (active).
For CCC1CCCCN1S(=O)(=O)c1ccc(NC(=O)c2cc(=O)c3ccccc3o2)cc1 (stereo not given), the Potency was 20 µM (active).
With C#CCOc1ccccc1/C=C1/C(=O)ON=C1C the Potency was 39.8 µM (active).
With Cc1cccc2nc(CSc3nc4[nH]ncc4c(=O)n3-c3cccc(Cl)c3)cc(=O)n12 the Potency was 15.8 µM (active).
With COc1cccc(C2C(C(=O)Nc3ccc(C)cc3C)=C(C)Nc3c(C(=O)Nc4ccccc4)cnn32)c1 (stereo not given) the Potency was “inactive”.
In the case of Cn1c(=O)oc2cc(S(=O)(=O)N3CCC(C(=O)Nc4ccc(OC(F)(F)F)cc4)CC3)ccc21, the Potency was “inactive”.
With Cc1ccc(COC(=O)CN2C(=O)NC3(CCCC3)C2=O)cc1 the Potency was “inactive”.
In the case of Cc1ccc(Cn2cc(CN3CC(N4CCN(C)CC4)CS3(=O)=O)nn2)cc1 (stereo not given), the Potency was “inactive”.
With COCCn1c(=O)c(-c2cccs2)nc2cncnc21 the Potency was “inactive”.
With N#CC(C#N)=Cc1cc(O)c(O)c([N+](=O)[O-])c1 the Potency was “inactive”.
For COc1ccc(-c2nc3cnc(N(C)C)nc3n(Cc3cccs3)c2=O)cc1, the Potency was “inactive”.
In the case of COc1ccccc1C1CN(Cc2ccccc2O)Cc2ccccc2O1 (stereo not given), the Potency was “inactive”.
With COc1ccc2c(c1)CCc1c(C(=O)Nc3cc(C)ccc3O)noc1-2 the Potency was “inactive”.
For C#CCN(C[C@@H]1[C@@H](OC(=O)NC2CC2)[C@@H](OC(=O)NC2CC2)Cn2c(=O)ccc(=O)n21)S(=O)(=O)c1ccc(C)cc1, the Potency was 20 µM (active).
In the case of CCCS(=O)(=O)N1CCC(C(=O)NCCCN(C)Cc2ccccc2)CC1, the Potency was 28.2 µM (active).
With COCCNC(=S)N/N=C/c1c(C)[nH]c2ccccc12 the Potency was 20 µM (active).
In the case of CN(C)S(=O)(=O)c1ccc(C(=O)NCC(C)(C)N2CCOCC2)cc1, the Potency was “inactive”.
For Nc1nc2[nH]c(=O)c(=O)[nH]c2c(=O)[nH]1, the Potency was “inactive”.
For Cc1cc(-c2ccnc(-n3ncc(C(=O)NC(C)(C)CO)c3C3CC3)n2)c(C)s1, the Potency was “inactive”.
With Cc1nc2cnc(N3CCNCC3)nc2n(Cc2ccc(F)cc2)c1=O the Potency was “inactive”.
With O=C(c1cc(C(F)(F)F)cc(C(F)(F)F)c1)N1CCC2(CCCN(c3ccccn3)C2)CC1 the Potency was “inactive”.
For COc1ccc(NC(=O)N2CC3(CCN(C(C)=O)CC3)C2)cc1, the Potency was “inactive”.
With CC1O[C@@H](Oc2c(-c3ccc(O)c(O)c3)oc3cc(O)cc(O)c3c2=O)C(O)C(O)C1O (stereo not given in full) the Potency was “inactive”.
For CS(=O)(=O)N1CCC2(CC1)CN(Cc1cc(C(F)(F)F)cc(C(F)(F)F)c1)C2, the Potency was “inactive”.
In the case of Cc1ccc(CN2CCCn3nc(C(=O)NCc4ccccc4Cl)cc3C2=O)cc1, the Potency was “inactive”.
With CCCOc1ccc(NC(=O)CC2C(=O)N(c3ccccc3)C(=O)N2Cc2ccco2)cc1 (stereo not given) the Potency was “inactive”.
With Cn1cc(-c2nc3cncnc3n(-c3ccccc3)c2=O)c2ccccc21 the Potency was “inactive”.
In the case of COc1ccc(Oc2ncc3nc(-c4ccc(F)cc4)c(=O)n(C)c3n2)cc1, the Potency was “inactive”.
In the case of O=C(CC(O)(C(F)(F)F)C(F)(F)F)Nc1ccc(Cl)c(Cl)c1, the Potency was 8.91 µM (active).
In the case of CSc1ccc(CCNC(=O)c2ccc3c(c2)nc2n3CCOC2)cc1, the Potency was “inactive”.
In the case of CCOc1ccccc1N(CC)C(=O)Nc1cn(C)c(=O)c2ccccc12, the Potency was “inactive”.
In the case of CC1C(O)CC2C(C(=O)O)=CO[C@@H](O[C@H]3OC(CO)C(O)C(O)C3O)C21 (stereo not given in full), the Potency was “inactive”.
In the case of O=C(NCC1Cc2cc(F)cc(-c3cnccn3)c2O1)C1COc2ccccc2O1 (stereo not given), the Potency was “inactive”.
With O=C(CSc1nnc(-c2ccco2)n1CC1CCCO1)c1ccccc1 (stereo not given) the Potency was “inactive”.
In the case of CCOC(=O)CN(C(=O)COc1nc(C)cc(C)c1C#N)c1ccc(Cl)cc1, the Potency was “inactive”.
In the case of Cc1ccn2c(c1)nc(=O)c1cc(S(=O)(=O)N3CCC(C)CC3)ccc12, the Potency was 11.2 µM (active).
With O=C(Nc1ccccc1Cl)N1CCC(CN2CCCCC2)CC1 the Potency was “inactive”.
In the case of CC(=O)Nc1ccccc1-c1nc(CNC(=O)c2ccc(Cl)cc2)c(C)o1, the Potency was “inactive”.
With Cc1cc(-c2ccnc(-n3ncc(C(=O)NCCc4ccncc4)c3C)n2)c(C)s1 the Potency was “inactive”.
For C#Cc1cc(N2CCN(C(=O)c3ccoc3)CC2)n2nc(-c3cccc(Cl)c3)cc2n1, the Potency was 11.2 µM (active).
For O=C1CCN(Cc2ccc(-c3ccccc3)cc2)CCN1Cc1ccccn1, the Potency was “inactive”.
With COc1ccc(Oc2ncc3nc(C)c(=O)n(-c4ccccc4)c3n2)cc1 the Potency was “inactive”.
For CC(=O)Nc1ccc(NC(=O)CC2CCCC2)cc1, the Potency was “inactive”.
For COCCn1c(=O)c(C)nc2cnc(N(C)C)nc21, the Potency was “inactive”.
In the case of N[C@@H](C(=O)O)c1ccc(P(=O)(O)O)cc1, the Potency was “inactive”.
For Cc1ccc(S(=O)(=O)n2nc(-c3ccc(Cl)cc3)nc2NCc2ccccc2)cc1, the Potency was “inactive”.
In the case of O=C(CSc1ccccc1)Nc1cc(Cl)ccc1Oc1ccccc1, the Potency was “inactive”.
In the case of CCS(=O)(=O)N(C)[C@@H]1c2cc(C#N)ccc2OC(C)(C)[C@H]1O, the Potency was “inactive”.
For CCOC(=O)c1c(NC(=O)c2cc(CC)on2)sc(C(C)=O)c1C, the Potency was “inactive”.
In the case of CN(CC(=O)Nc1cccc(C(F)(F)F)c1)S(=O)(=O)c1cccs1, the Potency was “inactive”.
With CCCS(=O)(=O)N1CCC(C(=O)NCCc2ccc(OC)c(OC)c2)CC1 the Potency was “inactive”.
With CCN(CC)c1cc(NC2CCCCC2)c2c3c(onc13)-c1ccccc1C2=O the Potency was “inactive”.
In the case of CC(C)S(=O)(=O)c1oc(-c2ccc(F)cc2)nc1S(=O)(=O)c1ccc(F)cc1, the Potency was 31.6 µM (active).
In the case of COc1cccc(CNS(=O)(=O)c2csc(C(N)=O)c2)c1, the Potency was “inactive”.
For COc1ccccc1N1CCN(CCCNC(=O)c2cnn(-c3ccccc3Cl)c2C2CCN(C(=O)OC(C)(C)C)CC2)CC1, the Potency was “inactive”.
In the case of Fc1cccc(/C=N\N=C/c2cccc(F)c2)c1, the Potency was “inactive”.
With O=c1ccn([C@@H]2O[C@H](COP(=O)(O)OP(=O)(O)OP(=O)(O)O)[C@@H](O)[C@H]2O)c(=O)[nH]1 the Potency was “inactive”.
In the case of COc1cccc(Nc2ncc3ncc(=O)n(C4CC4)c3n2)c1, the Potency was “inactive”.
In the case of CN1C(=O)c2ccc(NC(=O)c3c(F)c(F)c(F)c(F)c3F)cc2C1=O, the Potency was “inactive”.
In the case of Cc1ccc2nc(-c3ccc(C)c(NC(=O)Cc4ccccc4)c3)oc2c1, the Potency was “inactive”.
With O=C1NC(=O)N(CCc2ccc(F)cc2)C(=O)/C1=C/C=C/c1ccccc1 the Potency was 10 µM (active).
With COc1cc(NC(=O)Cn2c(=O)n(Cc3ccco3)c(=O)c3oc4ccccc4c32)cc(OC)c1 the Potency was “inactive”.
With CC(C)(C)c1ccc(OC(=O)N2CCCCC2)cc1 the Potency was “inactive”.
For COC(=O)N1CCC[C@@]2(CCN(C(=O)NC(C)C)C2)C1, the Potency was “inactive”.
With Cc1ccccc1OCC(=O)Nc1ccc(N2CCN(C(=O)C(C)C)CC2)c(Cl)c1 the Potency was 14.1 µM (active).
With O=C(Nc1ccccc1Cl)N1CCC(CN2CCCC2)CC1 the Potency was “inactive”.
For COc1ccccc1CN1CC2(CCN(S(=O)(=O)c3ccccc3)CC2)C1, the Potency was “inactive”.
For Cc1cccc(NC(=O)Cn2cc(S(=O)(=O)Cc3ccccc3Cl)c3ccccc32)c1, the Potency was “inactive”.
With CC(=O)Nc1cccc(NC(=O)CSc2cn(CC(=O)N3CCCC3)c3ccccc23)c1 the Potency was “inactive”.
For CCC1CN(CCNC(=O)c2cccc(C)n2)Cc2cc(OC)ccc2O1 (stereo not given), the Potency was “inactive”.
In the case of CC(C)c1nnc(NC(=O)COC(=O)/C=C/c2ccc([N+](=O)[O-])cc2)s1, the Potency was “inactive”.
